Values joined by “and” are separate entries in the source; they are usually repeats but may differ in a detail not shown here. Equal values may be shown once. Results filed as inconclusive are left out. Active and inactive are the calls of the source. The call rests on the fitted dose curve; in most records, active means well fitted curve in the direction sought with a large enough effect; inconclusive means small, poorly fitted or top-dose-only effect, or another doubt; inactive means no such curve, though single readings can be large; an effect the other way counts as inactive or inconclusive.
Experiments:
[1] = biological target: Cellular tumor antigen p53 (Homo sapiens) (UniProt P04637); test: Primary qHTS for small molecule compounds that upregulate eGFP-tagged delta133p53alpha (in N-terminal) cells. (AID 2060322); details: NCI-H358 eGFP-delta133p53alpha fluorescence, 24 h; activation: stronger effect = higher value; further: nearly all actives have a fitted effect of over 75% in size; further: potency means the concentration at half of the fitted maximal effect;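 on activation: series mostly up to about 56 µM; 0% = DMSO vehicle and 100% = reference activator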
Outline: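 NCI-H358 cells pre-induced 24 h with 10 ng/ml doxycycline to express N-terminal eGFP-delta133p53alpha, then dosed 24 h at 37C without doxycycline; fixed, Hoechst-stained, GFP intensity by laser scanning cytometry, normalized to DMSO (0%) and 57.5 uM 5-azacytidine (100%).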

[2] = biological target: Aldehyde dehydrogenase, mitochondrial (Homo sapiens) (UniProt P05091); test: qHTS for Inhibitors of the Aldehyde Dehydrogenase Family (ALDH2) Primary screen (AID 2061308);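 further: plate controls were vehicle for no effect and reference inhibitor for full effect; nearly all actives have a fitted effect of over 55% in size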
[3] = biological target: Retinaldehyde dehydrogenase 3 (Homo sapiens) (UniProt P47895); test: qHTS for Inhibitors of the Aldehyde Dehydrogenase Family (ALDH1A3) Validation screen (AID 2061312); further: on the % scale 0 is the no-effect control and ±100 the full control effect; nearly all actives have a fitted effect of over 45% in size
[4] = biological target: Retinaldehyde dehydrogenase 3 (Homo sapiens) (UniProt P47895); test: qHTS for Inhibitors of the Aldehyde Dehydrogenase Family (ALDH1A3) Primary screen (AID 2061315);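 further: plate controls were DMSO vehicle for no effect and reference inhibitor for full effect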
[5] = BET inhibitor-based combinations targeting novel dependencies in MECOM-rearranged (r) AML: SET-2 cell line (AID 2202231); details: SET-2 AML cells viability, CellTiter-Glo luminescence, 48 h; viability: stronger effect = lower value, concentration not given here; further: nearly all actives have a fitted effect of over 35% in size; further: potency means the concentration at half of the fitted maximal effect;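 on viability: plate controls were DMSO treated cells for no effect and wells without cells for full effect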
Outline: (§1)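 Cells were plated at 500 per well and exposed to an 11-point dose series of each drug for 48 hr. Viability was measured by CellTiter-Glo luminescence, normalized to DMSO and empty-well controls, and summarized as AUC and per-cell-line Z-AUC.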

[6] = BET inhibitor-based combinations targeting novel dependencies in MECOM-rearranged (r) AML: OCI-AML3 cell line (AID 2202232); details: Potency: OCI-AML3 viability; further: nearly all actives have a fitted effect of over 35% in size; further: potency means the concentration at half of the fitted maximal effect
Outline: as §1

[7] = BET inhibitor-based combinations targeting novel dependencies in MECOM-rearranged (r) AML: MV-4-11 cell line (AID 2202233); further: nearly all actives have a fitted effect of over 45% in size; further: potency means the concentration at half of the fitted maximal effect
Outline: (§2)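 Activity is given as area under the curve and as Z-AUC, mean-centred within each cell line. It comes from 11-point dose curves normalized to DMSO and empty wells. CellTiter-Glo luminescence was read after 48 hr drug exposure of 500 cells/well.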

[8] = BET inhibitor-based combinations targeting novel dependencies in MECOM-rearranged (r) AML: HNT-34 cell line (AID 2202234); further: nearly all actives have a fitted effect of over 35% in size; further: potency means the concentration at half of the fitted maximal effect
Outline: as §2

[9] = BET inhibitor-based combinations targeting novel dependencies in MECOM-rearranged (r) AML: UCSD-AML1 cell line (AID 2202235); further: nearly all actives have a fitted effect of over 40% in size; further: potency means the concentration at half of the fitted maximal effect
Outline: as §2

[10] = BET inhibitor-based combinations targeting novel dependencies in MECOM-rearranged (r) AML: AML-191 cell line (AID 2202236; further: nearly all actives have a fitted effect of over 35% in size; further: potency means the concentration at half of the fitted maximal effect)
Outline: as §1

[11] = BET inhibitor-based combinations targeting novel dependencies in MECOM-rearranged (r) AML: AML-194 cell line (AID 2202237; further: nearly all actives have a fitted effect of over 40% in size; further: potency means the concentration at half of the fitted maximal effect)
Outline: as §1

Chain of Cellular tumor antigen p53 (Homo sapiens) (P04637 whole entry, looked up): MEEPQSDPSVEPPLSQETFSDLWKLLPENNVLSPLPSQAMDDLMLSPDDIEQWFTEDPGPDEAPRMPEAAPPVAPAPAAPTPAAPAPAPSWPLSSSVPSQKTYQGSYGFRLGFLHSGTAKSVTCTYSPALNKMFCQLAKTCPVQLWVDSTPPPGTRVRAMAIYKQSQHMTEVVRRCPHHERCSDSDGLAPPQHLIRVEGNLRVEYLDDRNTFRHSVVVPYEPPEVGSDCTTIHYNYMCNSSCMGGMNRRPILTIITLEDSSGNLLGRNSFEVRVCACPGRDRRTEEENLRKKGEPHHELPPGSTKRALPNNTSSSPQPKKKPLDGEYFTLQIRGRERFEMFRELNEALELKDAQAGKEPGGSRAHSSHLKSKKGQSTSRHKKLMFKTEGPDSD

CCCCc1oc2ccc(NS(C)(=O)=O)cc2c1C(=O)c1ccc(OCCCN(CCCC)CCCC)cc1
inactive: activation [1] 2.56% | Potency [2] | Potency [3] | Potency [4]
active: Potency [5] 18.6 µM | Potency [6] 14.8 µM | Potency [7] 10.5 µM | Potency [8] 11.8 µM | Potency [9] 10.5 µM | Potency [10] 10.5 µM | Potency [11] 10.5 µM

CCNC(=O)N1CCCN(c2ccc(C(=O)NCCc3ccc(Cl)cc3Cl)cc2NC(=O)c2cccc(Cl)c2)CC1
inactive: activation [1] 1.91% | Potency [2] | Potency [3] | Potency [4]

Fc1ccc(CNc2ncnc3ccc(F)cc23)cc1
active: Potency [5] 2.63 µM | Potency [6] 4.17 µM | Potency [7] 5.9 µM | Potency [8] 16.6 µM
inactive: activation [1] -0.393% and 5.25% | Potency [2] | Potency [3] | Potency [4] | Potency [9]

O=C(O)CCNc1cc(N2CCc3ccccc3CC2)nc(-c2ccccn2)n1
inactive: activation [1] -6.15% and -0.477% and 0.955% | Potency [2] | Potency [3] | Potency [4] | viability [5] 103% | Potency [6] | Potency [7] | Potency [8] | Potency [9] | Potency [10] | Potency [11]

CC(C)(O)c1ccccc1CC[C@@H](SCC1(CC(=O)O)CC1)c1cccc(/C=C/c2ccc3ccc(Cl)cc3n2)c1
inactive: activation [1] -15.3% and -1.91% | Potency [2] | Potency [3] | Potency [4]

CN1CCC(NC(=O)c2cc(-c3c(O)cc(O)cc3Oc3ccc([N+](=O)[O-])cc3)on2)CC1
inactive: activation [1] 5.25% | Potency [2] | Potency [3] | Potency [4]

OC(CC1c2ccccc2-c2cncn21)C1CCCCC1 (stereo not given)
inactive: activation [1] -7.16% | Potency [2] | Potency [3] | Potency [4]

COc1c(F)cccc1C(=O)N1C[C@@H](C)CC[C@H]1CNc1ccc(Br)cn1
inactive: activation [1] -8.59% | Potency [2] | Potency [3] | Potency [4]

COc1ccc(CN2CCN(C(=O)CCNC(=O)c3ccc(C(C)(C)C)cc3)CC2)cc1
inactive: activation [1] -7.16% | Potency [2] | Potency [3] | Potency [4]

COCCN1CCN(Cc2ccc(-c3n[nH]c4c3C(=O)c3c(NC(=O)NN5CCOCC5)cccc3-4)cc2)CC1
active: Potency [1] 0.0757 µM | Potency [5] 0.417 µM | Potency [6] 0.166 µM | Potency [7] 0.0263 µM | Potency [8] 0.166 µM | Potency [9] 0.148 µM | Potency [10] 0.186 µM | Potency [11] 0.332 µM
inactive: Potency [2] | Potency [3] | Potency [4]

O=C(O)CCn1c2c(c3ccccc31)C[C@H](NS(=O)(=O)c1ccc(F)cc1)CC2
inactive: activation [1] 0.565% and -1.83% and 6.68% | Potency [2] | Potency [3] | Potency [4] | viability [5] 105% | Potency [6] | Potency [7] | Potency [8] | Potency [9] | Potency [10]

O=C(Nc1ccccc1)Nc1ccc(-c2ccc(C(=O)C3CCCC3C(=O)O)cc2)cc1 (stereo not given)
inactive: activation [1] -6.21% | Potency [2] | Potency [3] | Potency [4]

C#CC[C@H](c1nc2cc(Cl)ccc2c(=O)n1Nc1ccccc1)N(CCCN)C(=O)c1cccc(Cl)c1F
inactive: Potency [2] | Potency [3] | Potency [4]
active: Potency [1] 4.78 µM | Potency [5] 10.5 µM | Potency [6] 0.59 µM | Potency [7] 1.05 µM | Potency [8] 0.372 µM

C[C@@H](O[C@H]1OCCN(Cc2nn(P(=O)(O)O)c(=O)[nH]2)[C@H]1c1ccc(F)cc1)c1cc(C(F)(F)F)cc(C(F)(F)F)c1
inactive: activation [1] 10% | Potency [2] | Potency [3] | Potency [4]

Cc1ccc(NC(=O)C(C)C)cc1C1CCN(Cc2ccc(Oc3ccc(F)c(F)c3)cc2)CC1
inactive: activation [1] 16.7% | Potency [2] | Potency [3] | Potency [4]

Nc1ncnc2c1ncn2[C@H]1CCCO1
inactive: activation [1] -5.73% | Potency [2] | Potency [3] | Potency [4]

NCC1CCN(c2nccc(-c3ccc4ccccc4c3)n2)CC1
active: Potency [1] 23.9 µM | Potency [5] 16.6 µM | Potency [6] 4.68 µM | Potency [7] 4.17 µM | Potency [8] 8.33 µM | Potency [9] 2.95 µM | Potency [10] 2.63 µM | Potency [11] 2.95 µM
inactive: Potency [2] | Potency [3] | Potency [4]

O=c1[nH]c(=O)n([C@H]2CCCO2)cc1F
inactive: activation [1] -9.6% and 3.34% | Potency [2] | Potency [3] | Potency [4]

Cc1c(-c2ccnn2C)cc(C(=O)NCc2ccc(S(C)(=O)=O)cn2)c(=O)n1-c1cccc(C(F)(F)F)c1
inactive: activation [1] -2.86% and -5.25% | Potency [2] | Potency [3] | Potency [4] | viability [5] 103% | Potency [6] | Potency [7] | Potency [8] | Potency [9] | Potency [10]

— PubChem BioAssay (NCATS)
